# In all, about 33,000 sequences were measured (“E-score (-0.5 to 0.5)”: median about -0.01, highest 2% from about 0.26 on). What follows is part of a selection rich in the highest values, with near analogues and random picks from the rest.
# Target: Ste12 (UniProt P13574)
# Assay: PBM E-score (8-mer binding enrichment) (E-score (-0.5 to 0.5)); higher = stronger / more preferred TF binding
# Conditions: protein concentration: 200 nM; construct: GST-DNA-binding domain
# Method: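 Universal 'all 10-mer' protein binding microarrays (Agilent AMADID 015681) probed with GST-tagged S. cerevisiae TFs (full-length or DBD) made by in vitro transcription/translation (PURExpress), about 100-200 nM. Bound TF was detected with fluorescent anti-GST. Each ungapped 8-mer (which stands for itself and its reverse complement) is scored by the PBM enrichment score (E-score), a modified Wilcoxon-Mann-Whitney statistic from -0.5 to +0.5, computed with the Universal PBM Analysis Suite. Scale: above 0.35 generally sequence-specific binding.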
# Chain of UniProt P13574 (P13574 whole entry): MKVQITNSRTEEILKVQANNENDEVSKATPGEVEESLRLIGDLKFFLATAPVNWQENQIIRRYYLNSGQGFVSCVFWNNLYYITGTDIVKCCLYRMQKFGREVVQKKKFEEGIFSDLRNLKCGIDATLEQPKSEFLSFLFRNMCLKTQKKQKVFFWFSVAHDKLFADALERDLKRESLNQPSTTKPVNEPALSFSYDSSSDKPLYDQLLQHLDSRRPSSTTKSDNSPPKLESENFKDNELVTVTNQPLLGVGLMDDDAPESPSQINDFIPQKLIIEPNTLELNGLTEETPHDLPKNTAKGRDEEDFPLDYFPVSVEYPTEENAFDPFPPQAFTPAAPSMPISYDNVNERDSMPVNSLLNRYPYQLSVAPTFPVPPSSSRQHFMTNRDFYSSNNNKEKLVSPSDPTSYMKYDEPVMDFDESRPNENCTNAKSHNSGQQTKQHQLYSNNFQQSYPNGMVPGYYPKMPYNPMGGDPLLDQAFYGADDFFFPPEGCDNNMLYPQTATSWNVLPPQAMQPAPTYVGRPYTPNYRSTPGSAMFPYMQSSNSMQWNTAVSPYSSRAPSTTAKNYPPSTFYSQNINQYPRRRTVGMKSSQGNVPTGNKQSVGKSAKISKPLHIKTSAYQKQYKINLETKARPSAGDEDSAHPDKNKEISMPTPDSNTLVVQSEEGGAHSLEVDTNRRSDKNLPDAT
row,Sequence,PBM E-score
1,TCGGTACA,0.0794
2,AAAAAACA,0.331
3,ACCCAAAA,0.13
4,TCTTTGAA,0.161
5,AGTTTGAA,0.174
6,CAAAAACA,0.153
7,CATAGCGG,-0.207
8,CAATCTCC,-0.00169
9,AGAGACAA,-0.154
10,ACCACTTG,0.0214
11,ATTTCACG,0.122
12,ATTTTACG,0.243
13,AGGCGGGG,0.269
14,GGAAACAA,0.13
15,AGCATAAC,-0.00864
16,CGTATAAC,-0.0972
17,TCGAGCGA,-0.0486
18,AGGTGATA,0.0763
19,AATGATAC,0.278
20,GTTTCGGA,0.334
21,AGGTTTCA,0.451
22,GCCTCCCA,-0.104
23,CACGAAAG,0.095
24,AATCCAGC,-0.221
25,TTGATAAA,0.277

row,Sequence,PBM E-score
1,AAGTTGAA,0.134
2,AAACCGCG,0.287
3,GTCGAAGA,-0.0112
4,ACTGTGAT,-0.0243
5,CTCGCGAC,0.0527
6,ATATAAAC,0.161
7,TCAGGTCA,-0.015
8,ACTAGCTA,-0.0308
9,AATCAGAA,0.27
10,GAAGGCTC,-0.209
11,TACCTATA,0.106
12,AAGAAACG,0.148
13,CTCAACGC,-0.0089
14,CGAAACAA,0.349
15,AGACAGCT,-0.111
16,AACACTTC,0.135
17,GCTGAAAA,0.17
18,AAAACATT,0.28
19,GAAAAAAA,0.369
20,GCCTTCCC,-0.0772
21,CTTTTACA,0.269
22,AAAAGTGT,0.0304
23,AGCTTGAG,-0.164
24,AAACGTTG,0.111
25,ATTTTAAA,0.348

row,Sequence,PBM E-score
1,GTGTGAGA,0.0959
2,ATTTTGTC,0.114
3,ATCTACGG,-0.0913
4,CATTTCCC,0.295
5,CAGGGCCC,-0.148
6,AGCGTTTC,0.294
7,GTAAAAAA,0.217
8,CATTTTTA,0.0631
9,ATGTAACC,0.143
10,CACTCGCC,-0.0182
11,CCGGAACC,0.0511
12,GTTTGTTA,0.169
13,ACCCCGCC,0.41
14,ATTAATCG,0.273
15,CTTGAAAA,0.157
16,CTTAAAAC,0.352
17,TTACCCAA,0.0694
18,ACATGCAT,0.0142
19,CGGGGGAA,0.0885
20,TTCAAGAA,0.247
21,GGTTTGAC,-0.0297
22,GAAACCAC,0.164
23,AAAAAACC,0.234
24,AAACTTAA,0.298
25,GGGTTTGA,0.18

row,Sequence,PBM E-score
1,TCTTTTAA,0.142
2,CCAGGCTC,-0.124
3,ACTAAAAA,0.203
4,ACAAAACC,0.171
5,CCCGCCCC,0.32
6,AAAACACG,0.304
7,GGCAAAAC,0.133
8,GAGGTAGC,-0.239
9,AAACTGTT,0.162
10,ATGAAAAT,0.166
11,GTATGATA,0.0429
12,ATTAAAAG,0.137
13,ATGAGACC,-0.144
14,AACTTTTA,0.228
15,AACTTAAA,0.186
16,GCTGAAGC,-0.0602
17,ATTTTATA,0.199
18,CTCCCAGA,-0.165
19,GTATAAAA,0.241
20,ATTCGACG,0.087
21,TACCGAAA,0.0921
22,AGACAAGC,-0.0877

# Source: the supplement of paper PMC3334620
